Data as given in PubChem BioAssay (EPA / NIEHS).
Calls of active or inactive are those of the source. The calls were made as follows: active = hit-call score of the fitted dose curve at least 0.9, where 1 is the maximum; inactive = score below 0.9.

Experiments:
[1] = read-out: Urokinase-type plasminogen activator receptor (uPAR), PLAUR (gene 5329); experiment: BSK_4H_uPAR: BioMAP Diversity Plus: 4H Assay for Urokinase-type plasminogen activator receptor (uPAR) Biomarker Activity (AID 2283030); details: primary human endothelial cells (HUVEC); actives raise or lower the signal
Method in brief: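 Endpoint derived via bidirectional curve fitting against DMSO baseline; readout was ELISA detection of uPAR on umbilical vein endothelial cells at 24 h post-treatment, with SRB-stained parallel cultures assessing cytotoxicity.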

[2] = read-out: Vascular endothelial growth factor receptor 2 (Homo sapiens) (UniProt P35968); experiment: BSK_4H_VEGFRII: BioMAP Diversity Plus: 4H Assay for Vascular endothelial growth factor receptor 2 (VEGFR2) Biomarker Activity (AID 2283031); details: primary human endothelial cells (HUVEC); actives raise or lower the signal;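 as to AC50: cell-surface VEGFR2 protein level quantified by ELISA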
Method in brief: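 In this multiplexed HUVEC system, biomarker ELISA was performed after 24 h chemical exposure. Parallel SRB staining (TCA fixation, 560 nm) tracked cytotoxicity; DMSO served as baseline.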

[3] = read-out: Human Leukocyte Antigen - DR isotype (HLADR), HLA-DRA (gene 3122); experiment: BSK_BE3C_HLADR: BioMAP Diversity Plus: BE3C Assay for Human Leukocyte Antigen - DR isotype (HLADR) Biomarker Activity (AID 2283032); details: primary human bronchial epithelial cells; actives raise or lower the signal
Method in brief: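 BioMAP BE3C format: human bronchial epithelium, 24 h compound treatment, ELISA detection of HLA-DR, with bidirectional analysis relative to DMSO.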

[4] = read-out: Vascular cell adhesion molecule 1 (VCAM1), VCAM1 (gene 7412); experiment: BSK_4H_VCAM1: BioMAP Diversity Plus: 4H Assay for Vascular cell adhesion molecule 1 (VCAM1) Biomarker Activity (AID 2283033); details: primary human endothelial cells (HUVEC); actives raise or lower the signal
Method in brief: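 In this human endothelial (HUVEC) system, biomarker ELISA was run 24 h after compound addition, and total protein in parallel wells was assessed by SRB at 560 nm; DMSO served as negative control.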

[5] = read-out: Interferon-gamma inducible Protein 10 (IP10), CXCL10 (gene 3627); experiment: BSK_BE3C_IP10: BioMAP Diversity Plus: BE3C Assay for Interferon-gamma inducible Protein 10 (IP10) Biomarker Activity (AID 2283034); details: primary human bronchial epithelial cells; actives raise or lower the signal
Method in brief: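 BE3C cells (human bronchial epithelial, primary); 24 h exposure; ELISA for IP-10; DMSO-referenced bidirectional fit.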

[6] = read-out: Monokine induced gamma interferon (MIG), CXCL9 (gene 4283); experiment: BSK_BE3C_MIG: BioMAP Diversity Plus: BE3C Assay for Monokine induced gamma interferon (MIG) Biomarker Activity (AID 2283035); details: primary human bronchial epithelial cells; actives raise or lower the signal
Method in brief: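 Dose cells (human primary bronchial epithelial), incubate 24 h, quantify MIG by ELISA, then fit concentration–response in both directions relative to DMSO control.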

[7] = read-out: Plasminogen activator inhibitor-1 (PAI1), SERPINE1 (gene 5054); experiment: BSK_BE3C_PAI1: BioMAP Diversity Plus: BE3C Assay for Plasminogen activator inhibitor-1 (PAI1) Biomarker Activity (AID 2283037); details: primary human bronchial epithelial cells; actives raise or lower the signal
Method in brief: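 In this multiplexed primary-cell system, bronchial epithelial cells receive test chemical and are sampled at 24 h. PAI-1 is read by ELISA, with DMSO serving as negative control for bidirectional fitting.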

[8] = read-out: urokinase plasminogen activator (uPA), PLAU (gene 5328); experiment: BSK_BE3C_uPA: BioMAP Diversity Plus: BE3C Assay for urokinase plasminogen activator (uPA) Biomarker Activity (AID 2283038); details: primary human bronchial epithelial cells; actives raise or lower the signal
Method in brief: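 Using confluent primary human lung bronchial epithelial cultures, we dosed chemicals, waited 24 h, then ran a uPA ELISA, fitting bidirectionally against DMSO.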

[9] = read-out: Urokinase-type plasminogen activator receptor (uPAR), PLAUR (gene 5329); experiment: BSK_BE3C_uPAR: BioMAP Diversity Plus: BE3C Assay for Urokinase-type plasminogen activator receptor (uPAR) Biomarker Activity (AID 2283039); details: primary human bronchial epithelial cells; actives raise or lower the signal;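 also: uPAR protein level measured by ELISA on the cells; cells exposed to compound for one day before measurement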
Method in brief: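 Chemically treated human bronchial epithelial cells (lung primary) are assayed for uPAR by ELISA after 24 h, with data fitted in both directions using DMSO as negative control.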

[10] = read-out: Interleukin-6 (IL6), IL6 (gene 3569); experiment: BSK_CASM3C_IL6: BioMAP Diversity Plus: CASM3C Assay for Interleukin-6 (IL6) Biomarker Activity for (AID 2283040); details: primary human coronary artery smooth muscle cells; actives raise or lower the signal
[11] = read-out: Tissue plasminogen activator (tPA), PLAT (gene 5327); experiment: BSK_BE3C_tPA: BioMAP Diversity Plus: BE3C Assay for Tissue plasminogen activator (tPA) Biomarker Activity (AID 2283041); details: primary human bronchial epithelial cells; actives raise or lower the signal
Method in brief: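 Using human lung primary bronchial epithelial cells, tPA was measured by ELISA 24 h after dosing; data fitted relative to DMSO.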

[12] = read-out: Interleukin-8 (IL8), CXCL8 (gene 3576); experiment: BSK_CASM3C_IL8: BioMAP Diversity Plus: CASM3C Assay for Interleukin-8 (IL8) Biomarker Activity (AID 2283042); details: primary human coronary artery smooth muscle cells; actives raise or lower the signal;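 also: IL-8 protein level quantified by ELISA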
[13] = read-out: Human Leukocyte Antigen - DR isotype (HLADR), HLA-DRA (gene 3122); experiment: BSK_CASM3C_HLADR: BioMAP Diversity Plus: CASM3C Assay for Human Leukocyte Antigen - DR isotype (HLADR) Biomarker Activity (AID 2283043); details: primary human coronary artery smooth muscle cells; actives raise or lower the signal;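 also: cell-surface HLA-DR protein level quantified by ELISA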
[14] = read-out: Monocyte Chemoattractant Protein-1 (MCP1), CCL2 (gene 6347); experiment: BSK_CASM3C_MCP1: BioMAP Diversity Plus: CASM3C Assay for Monocyte Chemoattractant Protein-1 (MCP1) Biomarker Activity (AID 2283046); details: primary human coronary artery smooth muscle cells; actives raise or lower the signal;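 also: MCP-1 level quantified by ELISA 24 h after dosing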
[15] = BSK_CASM3C_Proliferation: Cell Proliferation Assessment in the BioMAP Diversity Plus: CASM3C Assay (AID 2283047); details: primary human coronary artery smooth muscle cells;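 also: sulforhodamine B total protein stain as relative cell number at 560 nm; sub-confluent cells exposed 48 h before staining; fitted both ways against DMSO so gain or loss of cell number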
[16] = read-out: Thrombomodulin, THBD (gene 7056); experiment: BSK_CASM3C_Thrombomodulin: BioMAP Diversity Plus: CASM3C Assay for Thrombomodulin Biomarker Activity (AID 2283051); details: primary human coronary artery smooth muscle cells; actives raise or lower the signal;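 also: thrombomodulin protein level measured by ELISA 24 h after dosing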
[17] = read-out: Tissue Factor, F3 (gene 2152); experiment: BSK_CASM3C_TissueFactor: BioMAP Diversity Plus: CASM3C Assay for Tissue Factor Biomarker Activity (AID 2283052); details: primary human coronary artery smooth muscle cells; actives raise or lower the signal;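 also: cell surface tissue factor protein level read by ELISA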
[18] = read-out: Urokinase-type plasminogen activator receptor (uPAR), PLAUR (gene 5329); experiment: BSK_CASM3C_uPAR: BioMAP Diversity Plus: CASM3C Assay for Urokinase-type plasminogen activator receptor (uPAR) Biomarker Activity (AID 2283054); details: primary human coronary artery smooth muscle cells; actives raise or lower the signal;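 also: cell-surface uPAR protein level quantified by ELISA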
[19] = read-out: Epidermal growth factor receptor (EGFR), EGFR (gene 1956); experiment: BSK_hDFCGF_EGFR: BioMAP Diversity Plus: hDFCGF Assay for Epidermal growth factor receptor (EGFR) Biomarker Activity (AID 2283057); details: primary human foreskin fibroblasts; actives raise or lower the signal
Method in brief: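 Cell-based multiplexed assay in primary human foreskin fibroblasts. EGFR is read by ELISA 24 h after treatment and compared with DMSO controls.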

[20] = read-out: Interleukin-8 (IL8), CXCL8 (gene 3576); experiment: BSK_hDFCGF_IL8: BioMAP Diversity Plus: hDFCGF Assay for Interleukin-8 (IL8) Biomarker Activity (AID 2283058); details: primary human foreskin fibroblasts; actives raise or lower the signal
Method in brief: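 Fibroblast monolayers (human foreskin, hDFCGF) received test chemical for 24 h before ELISA detection of IL-8; either increases or decreases relative to DMSO count as activity.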

Measured: AC50

CCCCCCCCCCCCCCCCCC[N+](C)(C)C
inactive: [1] | [7] | [9] | [16]
active: [2] 1.23 µM | [3] 2.52 µM | [4] 1.42 µM | [5] 2.69 µM | [6] 3.82 µM | [8] 7.3 µM | [10] 8.51 µM | [11] 1.32 µM | [12] 9.19 µM | [13] 3.33 µM | [14] 3.5 µM | [15] 2.09 µM | [17] 3.27 µM | [18] 6.31 µM | [19] 2.81 µM | [20] 8.41 µM

Cc1cc(-n2nc3ccc(Cl)cc3n2)c(O)c(C(C)(C)C)c1
active: [1] 1.37 µM
inactive: [2] | [3] | [4] | [5] | [6] | [7] | [8] | [9] | [10] | [11] | [12] | [13] | [14] | [15] | [16] | [17] | [18] | [19] | [20]

CN(C)Cc1cc(C(C)(C)C)c(O)c(C(C)(C)C)c1
inactive: [1] | [2] | [3] | [4] | [5] | [6] | [7] | [8] | [9] | [10] | [11] | [12] | [13] | [14] | [15] | [16] | [17] | [18] | [19] | [20]

Sc1nc2ccccc2s1
inactive: [1] | [2] | [3] | [4] | [5] | [6] | [7] | [8] | [9] | [10] | [11] | [12] | [13] | [14] | [15] | [16] | [18] | [19] | [20]
active: [17] 0.016 µM

CCCCCCC(O)CCCCCCCCCCC(=O)OC (stereo not given)
active: [5] 9.22 µM
inactive: [1] | [2] | [3] | [4] | [6] | [7] | [8] | [9] | [10] | [11] | [12] | [13] | [14] | [15] | [16] | [17] | [18] | [19] | [20]

CN(C)c1ccc(C(c2ccccc2)c2ccc(N(C)C)cc2)cc1
active: [2] 5.36 µM | [4] 20 µM | [5] 10.7 µM | [7] 10.9 µM | [10] 9.64 µM | [11] 6.47 µM | [15] 9.42 µM | [16] 1.26 µM | [17] 7.33 µM
inactive: [1] | [3] | [6] | [8] | [9] | [12] | [13] | [14] | [18] | [19] | [20]

O=C(C(=O)c1ccccc1)c1ccccc1
inactive: [1] | [2] | [3] | [4] | [5] | [6] | [7] | [8] | [9] | [10] | [11] | [12] | [13] | [14] | [15] | [16] | [17] | [18] | [19] | [20]

Oc1cccc2ccccc12
active: [16] 5.22 µM
inactive: [1] | [2] | [3] | [4] | [5] | [6] | [7] | [8] | [9] | [10] | [11] | [12] | [13] | [14] | [15] | [17] | [18] | [19] | [20]
